# Assay results: the supplement of paper PMC6555819
# Legend:
# Test in all cases: PBM binding z-score (relative to random genomic background probes); higher = stronger binding; sequences stand for … in GC…GCGATTGACAGCGTAGAATGAAGG
# [1] = system: FXR:RXRa (NR concentration 270 nM, RXRa partner concentration 90 nM)
# Summary of the method: (§1)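 Ligand-free nuclear receptor dimers were bound for 1 h to custom Agilent 4×180K protein-binding microarrays. Detection used antibodies against each partner (one per run). Binding z-scores rest on regression-normalized fluorescence, with random background probes as the reference.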
# [2] = system: LXRa:RXRa (NR concentration 270 nM, RXRa partner concentration 90 nM)
# Summary of the method: as §1
# [3] = system: LXRa homodimer (NR concentration 270 nM)
# Summary of the method: as §1
# [4] = system: LXRb:RXRa (NR concentration 270 nM, RXRa partner concentration 90 nM)
# Summary of the method: as §1
# [5] = system: LXRb homodimer (NR concentration 270 nM)
# Summary of the method: as §1
# [6] = system: PPARa:RXRa (NR concentration 270 nM, RXRa partner concentration 90 nM)
# Summary of the method: as §1
# [7] = system: PPARg:RXRa (NR concentration 180 nM, RXRa partner concentration 90 nM)
# Summary of the method: as §1
# [8] = system: PPARg:RXRa 270nM:90nM, anti-RXR (NR concentration 270 nM, RXRa partner concentration 90 nM)
# Summary of the method: as §1
# [9] = system: PPARg:RXRa 30nM:10nM, anti-RXR (NR concentration 30 nM, RXRa partner concentration 10 nM)
# Summary of the method: as §1
# [10] = system: PPARg:RXRa 90nM:30nM, anti-RXR (NR concentration 90 nM, RXRa partner concentration 30 nM)
# Summary of the method: as §1
# [11] = system: PPARg:RXRa DBDmut IVT, anti-RXR (DBD mutation: RXRa K156A/R161A, NR concentration 270 nM, RXRa partner concentration 90 nM)
# Summary of the method: as §1
# [12] = system: PPARg:RXRa IVT, anti-PPARg (NR concentration 270 nM, RXRa partner concentration 90 nM)
# Summary of the method: as §1
# [13] = system: PPARg DBDmut:RXRa IVT, anti-PPARg (DBD mutation: PPARg1 K132A/R137A, NR concentration 270 nM, RXRa partner concentration 90 nM)
# Summary of the method: as §1
# [14] = system: PPARg DBDmut IVT, anti-PPARg (DBD mutation: PPARg1 K132A/R137A, NR concentration 270 nM)
# Summary of the method: as §1
# [15] = system: PPARg homodimer (NR concentration 180 nM)
# Summary of the method: as §1
# [16] = system: PXR:RXRa (NR concentration 270 nM, RXRa partner concentration 90 nM)
# Summary of the method: as §1
# [17] = system: PXR homodimer (NR concentration 270 nM)
# Summary of the method: as §1
# [18] = system: RARa:RXR (NR concentration 270 nM, RXRa partner concentration 90 nM)
# Summary of the method: as §1
# [19] = system: RARa homodimer (NR concentration 270 nM)
# Summary of the method: as §1
# [20] = system: RARb:RXRa (NR concentration 270 nM, RXRa partner concentration 90 nM)
# Summary of the method: as §1
Sequence,PBM binding z-score [1],PBM binding z-score [2],PBM binding z-score [3],PBM binding z-score [4],PBM binding z-score [5],PBM binding z-score [6],PBM binding z-score [7],PBM binding z-score [8],PBM binding z-score [9],PBM binding z-score [10],PBM binding z-score [11],PBM binding z-score [12],PBM binding z-score [13],PBM binding z-score [14],PBM binding z-score [15],PBM binding z-score [16],PBM binding z-score [17],PBM binding z-score [18],PBM binding z-score [19],PBM binding z-score [20]
TAGCATAGGTCATTGGGCCAGTATAGTACGCATC,6.02,5.02,1.27,4.02,0.541,5.41,5.17,5.29,1.75,3.7,1.83,3.4,0.78,0.329,1.56,2.87,-0.00464,3.16,0.152,3.97
AGAATGAGGTTATCAAGATCAGGGAATTGCGGTC,1.64,1.37,0.0557,1.14,-0.163,2.8,1.6,2.08,0.462,1.29,3.5,2.6,0.708,-0.123,0.956,1.27,0.0679,1.67,0.465,1.71
TCTAGTTGGTCAGAGGTCACACACTCGAAATGCG,4.94,4.85,3.21,4.9,1.13,5.55,9.31,8.56,7.99,9.17,2.47,4.96,1.28,0.861,4.45,5.4,1.74,5.99,1.84,4.49
CAAACTGGGTCAAGAGGTCAAAGTCCGCTTCCCG,6.73,6.26,5.68,5.53,1.32,6.47,9.59,8.33,7.11,8.47,7.83,8.28,2.26,1.72,5.48,6.28,2.74,7.7,1.96,5.29
ATCGAAAGGTCGGAGGTGAGTATACCCACCCGAA,2.56,2.13,-0.237,1.67,0.308,3.57,2.78,3.13,1.04,2.13,-0.278,1.78,1.11,0.559,1.66,1.87,0.241,2.79,0.0274,3.28
ACTATTAGTTGAGACGAGGGCAACCTATAGGTTG,0.678,0.287,-0.0979,0.142,0.336,0.29,0.636,-0.0542,0.31,-0.00139,-0.0527,0.486,1.43,1.25,0.36,1.39,0.585,1.09,0.942,0.936
GCGACTGGGGCAATGCAGGTTACCATAAGGTTGG,0.0254,0.655,-0.566,0.504,-0.824,1.78,1.65,1.26,-0.113,0.69,4.37,4.53,-0.0887,-0.128,0.0203,0.548,-0.5,0.919,-0.465,0.959
TCTCGGATGACACGAAGGTCAGAGCTTTCCAGAG,2.3,1.55,0.495,1.4,-0.796,2.24,0.758,2.21,2.77,2.56,1.37,0.539,-0.684,-0.814,0.961,1.62,0.0323,2.3,-0.214,2.55
GCTATTAGTTGAAACGGCAACCGAATGATTCTCG,-0.263,-0.34,-0.23,-0.237,0.111,-0.33,0.341,-0.00574,0.0955,0.0763,0.254,-0.276,-0.0416,-0.0923,0.137,-0.267,0.122,-0.411,-0.177,-0.226
ACCGACAGGTGATGAAGGTAACTCAGGCTATCAT,-0.0834,-0.243,-0.257,-0.498,-0.393,0.179,0.492,-0.102,-0.173,-0.00846,0.339,0.157,0.484,0.654,0.0692,-0.165,-0.395,0.291,0.18,0.0834
TCATATAGGTAAAAGGAGAAAGTCGGTGTGGTAA,1.15,0.966,-0.0649,0.573,-0.239,2.06,2.92,4.79,4.87,5.01,4.08,2.11,0.507,0.375,0.959,0.415,0.686,0.571,1.29,0.195
TCTATTAGTTGACGGGCAACCGACGAGTCCGTTT,0.51,0.776,0.073,0.407,0.493,0.565,0.00282,1.62,3.47,2.48,2.04,0.118,0.163,0.317,0.156,0.38,0.151,0.201,0.109,0.613
TCTAGCAGGCCAGATGGTCACTCAAGAGGTACGG,-1.05,-0.551,-0.782,-1.05,-1.42,-0.0486,0.594,0.971,1.81,1.28,0.614,-0.0638,-0.764,-0.948,-0.88,-0.46,-0.899,-0.205,-1.39,0.242
GCTTTTAGATCAAGGTTAAGAAAGACTAAGCTAA,0.411,1.15,-0.245,0.993,0.252,1.49,0.495,1.1,0.053,0.706,0.974,0.787,0.785,0.404,0.294,0.507,0.294,1.07,0.203,1.04
AATACAGGGTCACTAGGCCAGGGTAGGTACGAAT,5.78,4.57,1.02,3.79,0.895,5.76,7.68,6.2,3.37,5.35,3.28,6,2.53,1.9,2.35,3.05,0.325,3.76,1.02,4.23
